We go through 8 compounds from PubChem BioAssay (NCATS).

Molecules are shown by their SMILES. Results filed as inconclusive are left out. The source made the active and inactive calls. Calls come from the whole dose curve; as a rule, active = well fitted curve in the direction sought with a large enough effect; inconclusive = small, poorly fitted or top-dose-only effect, or another doubt; inactive = no such curve, though single readings can be large; an effect the other way counts as inactive or inconclusive.

A short description of experiment [1]: qHTS of pediatric cancer cell lines to identify multiple opportunities for drug repurposing: Primary screen for TC32 cells (AID 1347089). Note: nearly all actives have a fitted effect of over 60% in size. The procedure, abridged: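 Luminescent ATP read-out (CellTiter-Glo) of metabolically active TC32 cells after 48 h exposure. Concentration-response curves came from 11-point (MIPE, 0.78 nM–46 µM) or 8-point (NPC, 0.59 nM–46 µM) primary titrations; follow-up used 11 points.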
(In general: In qHTS, concentration-response curves come from the screen itself.)

The nature of experiment [2]: qHTS of pediatric cancer cell lines to identify multiple opportunities for drug repurposing: Primary screen for DAOY cells (AID 1347090). Note: series mostly up to about 46 µM; nearly all actives have a fitted effect of over 55% in size. The procedure, abridged: (§1)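 Viability measured as metabolically active cells via CellTiter-Glo luminescence following 48 hours of compound exposure, 11-point dilutions in confirmatory testing. 500-1,000 cells/well plated 5 hours before dosing; controls were DMSO and 2.3 µM bortezomib.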

The nature of experiment [3]: qHTS of pediatric cancer cell lines to identify multiple opportunities for drug repurposing: Primary screen for SJ-GBM2 cells (AID 1347091). The procedure, abridged:
as §1

The nature of experiment [4]: qHTS of pediatric cancer cell lines to identify multiple opportunities for drug repurposing: Primary screen for A673 cells (AID 1347092). Note: nearly all actives have a fitted effect of over 45% in size. Note: potency is the fitted concentration of half-maximal effect. The procedure, abridged:
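Cell viability of A673 measured by CellTiter-Glo ATP luminescence after 48 hours compound exposure. Dilution series spanned 0.78 nM to 46 µM (MIPE, 11-point) or 0.59 nM to 46 µM (NPC, 8-point); bortezomib 2.3 uM positive control.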

Experiment [5] is described as follows: qHTS of pediatric cancer cell lines to identify multiple opportunities for drug repurposing: Primary screen for SK-N-MC cells (AID 1347093). Note: potency is the fitted concentration of half-maximal effect. The procedure, abridged: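 Metabolically active cells were quantified by ATP-dependent luminescence (CellTiter-Glo, 15 min at room temperature) following 48 h treatment. Cells had been plated at 500-1,000 per well and settled for 5 h beforehand.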

A short description of experiment [6]: qHTS of pediatric cancer cell lines to identify multiple opportunities for drug repurposing: Primary screen for BT-37 cells (AID 1347094). Note: potency is the fitted concentration of half-maximal effect. The procedure, abridged: (§2)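 ATP-based luminescence (CellTiter-Glo) quantifies viability after a 48-hour exposure. Compounds are dosed across 8 or 11 final concentrations; DMSO and 2.3 µM bortezomib serve as controls.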
Experiment [7] is described as follows: qHTS of pediatric cancer cell lines to identify multiple opportunities for drug repurposing: Primary screen for NB-EBc1 cells (AID 1347095). The procedure, abridged: as §2
The nature of experiment [8]: qHTS of pediatric cancer cell lines to identify multiple opportunities for drug repurposing: Primary screen for U-2 OS cells (AID 1347096). Note: nearly all actives have a fitted effect of over 50% in size. The procedure, abridged:
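Viability after 48 h compound treatment at 37C, 500-1,000 cells/well, read as ATP luminescence with CellTiter-Glo. Primary screens used 11-point (MIPE, 0.78 nM-46 µM) or 8-point (NPC, 0.59 nM-46 µM) final concentrations; follow-up screens used 11-point dilutions.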

Experiment [9] in a line: qHTS of pediatric cancer cell lines to identify multiple opportunities for drug repurposing: Primary screen for Saos-2 cells (AID 1347097). Note: nearly all actives have a fitted effect of over 40% in size. Note: potency is the fitted concentration of half-maximal effect. The procedure, abridged:
as §2

Experiment [10] can be described thus: qHTS of pediatric cancer cell lines to identify multiple opportunities for drug repurposing: Primary screen for SK-N-SH cells (AID 1347098).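 Note: DMSO served as neutral control and bortezomib at 2.3 µM as positive control; nearly all actives have a fitted effect of over 65% in size.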 The procedure, abridged: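 Cells (500-1,000/well) rested 5 h, then received compounds for 48 h; metabolically active cells were measured by CellTiter-Glo luminescence. Final concentrations spanned up to 46 µM (MIPE, 11-point) or 0.59 nM-46 µM (NPC, 8-point) in primary screens, 11-point in follow-ups.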

On to `O=C(OCc1ccccc1)c1ccc(O)cc1`, for which the compound was classed as inactive in experiment [1], in [2], in experiment [3], in [7] and in experiment [8]. Further, the Potency result in [4], in experiment [5], in [6] and in experiment [9] was “inactive” throughout.
Consider `O=C(O)CCC(=O)c1ccc(-c2ccccc2)cc1`, for which the compound was called inactive in experiment [1], in experiment [2], in [3], in [7], in [8] and in experiment [10]. Also, the Potency entry in [4], in experiment [5], in experiment [6] and in [9] was “inactive” throughout.
For `CN(C)CCCSc1ccccc1NC(=O)/C=C/c1ccccc1`, the call in [1], in experiment [2], in experiment [7], in experiment [8] and in [10] was inactive. The Potency entry in [5] and in [6] was “inactive” throughout. Moreover, in experiment [9], the Potency was 21.1 µM (active).
As for `CC(=O)Oc1cccc2c1C(=O)c1c(OC(C)=O)cc(C(=O)O)cc1C2=O`, the compound was classed as inactive in [1], in [3], in experiment [8] and in experiment [10]. In addition, in [4], the Potency was 21.1 µM (active). For the same compound, the Potency entry in experiment [6] was “inactive”.
For `Oc1ccc(/C=C/c2cc(O)cc(O)c2)cc1`, the outcome in experiment [1], in experiment [2], in experiment [7] and in experiment [8] was inactive. Besides, the values for the Potency in experiment [5] and in experiment [6] were 15 µM (active) and 19.5 µM (active), respectively. For the same compound, the Potency entry in experiment [9] was “inactive”.
Regarding `Nc1ccc(N=Nc2ccccc2)c(N)n1`, the result in experiment [1], in experiment [2], in [3], in experiment [7] and in experiment [8] was inactive. Also, the Potency entry in experiment [4], in experiment [5], in experiment [6] and in [9] was “inactive” throughout.
As to `COc1ccc2nc(NC(=O)Nc3ccccc3)sc2c1`, the call in experiment [1], in experiment [2], in experiment [3], in experiment [7], in experiment [8] and in [10] was inactive. For the same compound, the Potency result in experiment [4], in experiment [5] and in experiment [6] was “inactive” in each case.
For the compound `O=C1c2ccccc2C(=O)c2c1ccc(O)c2O`, the result in experiment [1], in experiment [2], in experiment [7], in experiment [8] and in experiment [10] was inactive. Also, the Potency result in experiment [4] and in experiment [5] was “inactive” in each case. Also, the Potency in experiment [9] was 23.7 µM (active).
